The target of test [1] is Estrogen receptor beta (Homo sapiens) (UniProt Q92731). Briefly: qHTS assay to identify small molecule agonists of the estrogen receptor beta (ER-beta) signaling pathway (AID 1259377; active means well fitted activation curve with a large enough effect in the signal ratio in the repeat runs, not every such curve was filed as active; the % refers to the signal ratio). The method in brief: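 Read-out: beta-lactamase FRET fluorescence. Cell line: ER-beta-UAS-bla HEK293T in 2% charcoal-stripped FBS. Exposure: 16 hr at 37C. Substrate step: 2 h at room temperature.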
Chain of Estrogen receptor beta (Homo sapiens) (Q92731 whole entry, looked up): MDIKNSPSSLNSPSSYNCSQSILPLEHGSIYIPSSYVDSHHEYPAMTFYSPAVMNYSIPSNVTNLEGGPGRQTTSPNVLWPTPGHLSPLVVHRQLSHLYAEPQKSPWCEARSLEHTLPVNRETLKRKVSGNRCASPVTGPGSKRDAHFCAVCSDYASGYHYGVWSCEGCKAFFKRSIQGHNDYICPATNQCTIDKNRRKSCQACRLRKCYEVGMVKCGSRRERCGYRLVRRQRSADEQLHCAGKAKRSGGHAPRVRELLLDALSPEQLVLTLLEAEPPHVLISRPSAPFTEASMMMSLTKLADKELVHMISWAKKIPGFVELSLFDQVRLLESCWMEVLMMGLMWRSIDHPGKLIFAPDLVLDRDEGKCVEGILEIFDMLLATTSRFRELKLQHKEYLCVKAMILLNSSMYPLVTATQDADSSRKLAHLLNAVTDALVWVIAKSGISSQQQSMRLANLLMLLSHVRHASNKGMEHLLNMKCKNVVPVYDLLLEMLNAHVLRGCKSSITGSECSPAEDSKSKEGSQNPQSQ

The target is the same in test [2]. Briefly: qHTS assay to identify small molecule antagonists of the estrogen receptor beta (ER-beta) signaling pathway (AID 1259378; active means well fitted inhibition curve with a large enough effect in the signal ratio in the repeat runs, not every such curve was filed as active; the % refers to the signal ratio). The method in brief: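 ER-beta-UAS-bla HEK293T (GripTite) cells in 2% charcoal-stripped FBS medium were preincubated 6 hr at 37C, dosed with compound, then stimulated with 1 nM E2 (final) for 16 hr; beta-lactamase reporter read by B/G FRET fluorescence after 2 hr substrate loading.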

Test [3] can be described thus: qHTS assay to identify small molecule agonists of the estrogen receptor beta (ER-beta) signaling pathway - cell viability counter screen (AID 1259380). Further: nearly all actives have a fitted effect of over 30% in size. Further: potency means the concentration at half of the fitted maximal effect. The method in brief:
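Cells used were ER-beta-UAS-bla HEK293T in medium with 2% charcoal-stripped FBS. They were treated for 16 hr at 37C. Viability came from CellTiter-Glo luminescence.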

The nature of test [4]: qHTS assay to identify small molecule antagonists of the estrogen receptor beta (ER-beta) signaling pathway - cell viability counter screen (AID 1259382). Further: series mostly up to about 92 µM; nearly all actives have a fitted effect of over 55% in size. An outline of the steps:
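Agonist-stimulated (1nM E2) ER-beta-UAS-bla HEK293T cells are incubated with library compounds for 16 hr at 37C. Cell viability is then assessed in the reporter-assay wells by adding CellTiter-Glo and reading luminescence after 30 min.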

The target of test [5] is Estrogen receptor (Homo sapiens) (UniProt P03372). As to the kind of experiment: qHTS assay to identify small molecule agonists of the estrogen receptor alpha (ER-alpha) signaling pathway in the presence of an antagonist (AID 1259383; calls by dose curve; further: top concentration of the series differs between compounds; nearly all actives have a fitted effect of over 15% in size). An outline of the steps:
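Using VM7Luc4E2 cells seeded 24hr before treatment, antagonist ICI-182,780 (10.0nM final) was added, followed by compounds at 15 concentrations. Plates incubated 22hr; ONE-Glo luminescence quantified reporter activity.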

Test [6] can be described thus: qHTS assay to identify small molecule agonists or antagonists of the thyroid stimulating hormone receptor (TSHR) signaling pathway - wild type cell line counter screen (AID 1259384; calls by dose curve). The method in brief:
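Wild-type HEK293 cells were plated 18 h at 37 C/5% CO2, pin-dosed with compound plus Ro20-1724 medium, held 30 min at room temperature, then given cAMP-d2 and anti-cAMP-cryptate; fluorescence was read after 1 h. Fifteen concentrations, triplicate.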

Test [7] addresses Thyrotropin receptor (Homo sapiens) (UniProt P16473). Briefly: qHTS assay to identify small molecule antagonists of the thyroid stimulating hormone receptor (TSHR) signaling pathway (AID 1259385; calls by dose curve; further: nearly all actives have a fitted effect of over 20% in size). The method in brief: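 TSHR-HEK293 cells were plated and held 18 h at 37C/5% CO2, then given compound plus Ro20-1724 and stimulated with TSH at 1.5 ng/mL final. After 30 min at room temperature, cAMP was detected with cAMP-d2/anti-cAMP-cryptate (1 h) by fluorescence.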

Test [8] in a line: qHTS assay to identify small molecule agonists of the estrogen receptor alpha (ER-alpha) signaling pathway in the presence of an antagonist - cell viability counter screen (AID 1259386).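 Further: series mostly up to about 92 µM; cells exposed to compounds for 22 h at 37 °C before the viability read; nearly all actives have a fitted effect of over 30% in size.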 The method in brief:
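ICI-182,780 at 10.0nM final accompanies the compound titration (15 concentrations, 22hr, 37C) on VM7Luc4E2 cells. The CellTiter-Fluor fluorescence readout runs in the same wells as the luciferase assay.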

The target of test [9] is Progesterone receptor (Homo sapiens) (UniProt P06401). Briefly: qHTS assay to identify small molecule agonists of the progesterone receptor (PR) signaling pathway (AID 1346784; calls by dose curve; further: nearly all actives have a fitted effect of over 30% in size). The method in brief: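 Compounds were tested for PR agonism in HEK 293T cells bearing a beta-lactamase gene under UAS control. Treatment lasted 16 hr at 37C; signal came from fluorescence of a FRET substrate.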
Chain of Progesterone receptor (Homo sapiens) (P06401 whole entry, looked up): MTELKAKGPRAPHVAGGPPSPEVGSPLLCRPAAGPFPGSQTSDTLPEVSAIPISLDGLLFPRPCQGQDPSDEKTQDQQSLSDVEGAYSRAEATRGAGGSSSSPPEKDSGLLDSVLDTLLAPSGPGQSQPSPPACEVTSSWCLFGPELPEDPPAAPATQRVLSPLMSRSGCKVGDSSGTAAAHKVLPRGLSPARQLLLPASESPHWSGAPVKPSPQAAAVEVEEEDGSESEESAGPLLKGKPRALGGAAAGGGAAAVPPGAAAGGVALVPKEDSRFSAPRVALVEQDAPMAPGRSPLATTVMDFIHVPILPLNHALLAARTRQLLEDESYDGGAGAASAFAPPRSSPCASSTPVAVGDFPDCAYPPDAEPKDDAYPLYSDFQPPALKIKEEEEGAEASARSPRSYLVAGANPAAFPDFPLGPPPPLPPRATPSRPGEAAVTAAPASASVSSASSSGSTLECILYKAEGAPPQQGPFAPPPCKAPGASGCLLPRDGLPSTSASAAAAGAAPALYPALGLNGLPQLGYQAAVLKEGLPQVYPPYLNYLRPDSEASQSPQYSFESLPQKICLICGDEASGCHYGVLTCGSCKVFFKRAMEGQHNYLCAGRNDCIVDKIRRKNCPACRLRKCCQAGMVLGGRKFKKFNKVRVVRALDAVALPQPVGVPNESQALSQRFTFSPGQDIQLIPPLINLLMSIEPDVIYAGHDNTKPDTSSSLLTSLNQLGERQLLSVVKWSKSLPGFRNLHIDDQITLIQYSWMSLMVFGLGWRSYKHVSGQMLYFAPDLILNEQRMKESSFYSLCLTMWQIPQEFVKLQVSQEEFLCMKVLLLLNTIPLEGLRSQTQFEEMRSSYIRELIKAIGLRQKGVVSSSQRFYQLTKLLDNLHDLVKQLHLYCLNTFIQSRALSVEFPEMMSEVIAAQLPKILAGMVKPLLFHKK

Test [10] can be described thus: qHTS assay to identify small molecule antagonists of the progesterone receptor (PR) signaling pathway - cell viability counter screen (AID 1346798). Further: nearly all actives have a fitted effect of over 50% in size. Further: potency means the concentration at half of the fitted maximal effect. On activity change, negative = cytotoxicity: series mostly up to about 92 µM. The method in brief: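 Following a 4 hr attachment, PR-UAS-bla HEK293T cells in charcoal-stripped FBS medium were exposed to compounds with R5020 for 16 hr; CellTiter-Glo was added and luminescence read after 30 min at room temperature.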

Test [11] is described as follows: qHTS assay to identify small molecule agonists of the progesterone receptor (PR) signaling pathway - cell viability counter screen (AID 1346799; calls by dose curve; further: nearly all actives have a fitted effect of over 45% in size). An outline of the steps: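 Here, 3,000 PR-UAS-bla HEK293T cells per well were treated with compounds for 16 hr after a 6 hr preincubation at 37C and 5% CO2; cell viability is the CellTiter-Glo luminescence signal.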
Test [12] is described as follows: qHTS assay to identify small molecule antagonists of the TGF-beta/Smad signaling pathway - cell viability counter screen (AID 1346824). Further: nearly all actives have a fitted effect of over 50% in size. An outline of the steps: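 SBE-bla HEK 293T cells were plated overnight at 37 C, then given compounds in DMSO plus TGF-beta1 (added as 0.25 ng/mL solution) for 5 hr. After the bla read, CellTiter-Glo was added to the same wells and luminescence read after 30 min at room temperature.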

Test [13] can be described thus: qHTS assay to identify small molecule agonists of the TGF-beta/Smad signaling pathway - cell viability counter screen (AID 1346829). Further: top concentration of the series differs between compounds; nearly all actives have a fitted effect of over 45% in size. An outline of the steps:
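After overnight seating at 37 C and 5% CO2, reporter cells got compounds for 5 hr and FRET substrate for 2 hr; cell viability then came from CellTiter-Glo luminescence.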

Test [14] has as its target Thyrotropin-releasing hormone receptor (Homo sapiens) (UniProt P34981). Briefly: qHTS assay to identify small molecule antagonists of the thyrotropin-releasing hormone receptor (TRHR) signaling pathway (AID 1346877; active means well fitted inhibition curve with a large enough effect in the repeat runs, not every such curve was filed as active; further: series mostly up to about 51 µM). The method in brief:
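Screening used HEK293 cells engineered with TRHR, with a brief 5 min room-temperature compound exposure preceding addition of TRH to 1 nM. The read-out was kinetic calcium-dye fluorescence, concentration-response from 15 doses in triplicate.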

Test [15] is described as follows: qHTS assay to identify small molecule antagonists of the sonic hedgehog signaling (Shh) pathway (AID 1259369; calls by dose curve; further: nearly all actives have a fitted effect of over 45% in size). An outline of the steps:
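Conditioned medium drives Shh signalling in 3T3Gli1-Luc cells; compounds in DMSO co-applied, 24hr at 37 C, then luciferase luminescence.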

Test [16] deals with Androgen receptor (Homo sapiens) (UniProt P10275). Briefly: qHTS assay to identify small molecule agonists of the androgen receptor (AR) signaling pathway in the presence of an antagonist (AID 1259381; calls by dose curve; further: nearly all actives have a fitted effect of over 15% in size). The method in brief:
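Using human MDA-kb2 cells with an MMTV promoter–luciferase construct (AR and GR response elements), agonist activity is scored under 3.0uM nilutamide (final) co-treatment; 16hr incubation, 37C, luminescence readout via ONE-Glo.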

The target of test [17] is Progesterone receptor (Homo sapiens) (UniProt P06401). As to the kind of experiment: qHTS assay to identify small molecule antagonists of the progesterone receptor (PR) signaling pathway (AID 1346795; active means well fitted inhibition curve with a large enough effect in the signal ratio in the repeat runs, not every such curve was filed as active; the % refers to the signal ratio; further: potency means the concentration at half of the fitted maximal effect). The method in brief: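 In HEK293T cells bearing the PR-UAS-bla reporter, compound effects on promegestone-driven (1 nM) beta-lactamase expression are assessed after 16 hr using a fluorescent FRET substrate incubated 2 hr at room temperature.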

Test [18] in a line: qHTS assay to identify small molecule agonists of the TGF-beta/Smad signaling pathway (AID 1346859; active means well fitted activation curve with a large enough effect in the signal ratio in the repeat runs, not every such curve was filed as active; the % refers to the signal ratio; further: series mostly up to about 77 µM). The method in brief:
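Each well held 4,000 SBE-bla HEK 293T cells incubated overnight before compound addition; 5 hr later the cleavable FRET substrate went on for 2 hr at room temperature, and fluorescence was read at two emissions.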

Test [19] is described as follows: qHTS assay to identify small molecule agonists of the androgen receptor (AR) signaling pathway in the presence of an antagonist - cell viability counter screen (AID 1259379).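 Further: MDA-kb2 human breast cancer cells carrying an MMTV luciferase reporter; series mostly up to about 92 µM; nearly all actives have a fitted effect of over 25% in size.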 An outline of the steps:
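A CellTiter-Fluor read-out measured viability of MDA-kb2 reporter cells (MMTV promoter with AR and GR response elements). Treatment: nilutamide 3.0uM final with compounds at 15 concentrations, 16 hr, 37C, 0% CO2.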

Values without a mark were called inactive. Inconclusive results are not listed. The source made the active and inactive calls. Unless noted, the call rests on the fitted dose curve; in most records, active means well fitted curve in the direction sought with a large enough effect in the repeat runs; inconclusive means weak or mixed curves; inactive means no such curve, though single readings can be large; an effect the other way counts as inactive or inconclusive.
On the % scale 0 is the no-effect control and ±100 the full control effect.

Chain of Thyrotropin-releasing hormone receptor (Homo sapiens) (P34981 whole entry, looked up): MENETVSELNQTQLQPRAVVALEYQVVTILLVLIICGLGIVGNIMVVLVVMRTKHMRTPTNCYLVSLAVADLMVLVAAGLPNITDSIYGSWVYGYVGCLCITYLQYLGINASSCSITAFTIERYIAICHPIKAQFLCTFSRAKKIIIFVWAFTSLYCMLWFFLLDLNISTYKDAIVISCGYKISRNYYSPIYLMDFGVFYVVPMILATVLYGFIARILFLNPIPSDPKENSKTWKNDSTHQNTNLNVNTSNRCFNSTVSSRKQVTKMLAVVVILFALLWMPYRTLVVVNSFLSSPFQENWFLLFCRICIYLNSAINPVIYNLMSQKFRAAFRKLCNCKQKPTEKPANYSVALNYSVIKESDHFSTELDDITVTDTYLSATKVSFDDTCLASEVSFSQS
Chain of Estrogen receptor (Homo sapiens) (P03372 whole entry, looked up): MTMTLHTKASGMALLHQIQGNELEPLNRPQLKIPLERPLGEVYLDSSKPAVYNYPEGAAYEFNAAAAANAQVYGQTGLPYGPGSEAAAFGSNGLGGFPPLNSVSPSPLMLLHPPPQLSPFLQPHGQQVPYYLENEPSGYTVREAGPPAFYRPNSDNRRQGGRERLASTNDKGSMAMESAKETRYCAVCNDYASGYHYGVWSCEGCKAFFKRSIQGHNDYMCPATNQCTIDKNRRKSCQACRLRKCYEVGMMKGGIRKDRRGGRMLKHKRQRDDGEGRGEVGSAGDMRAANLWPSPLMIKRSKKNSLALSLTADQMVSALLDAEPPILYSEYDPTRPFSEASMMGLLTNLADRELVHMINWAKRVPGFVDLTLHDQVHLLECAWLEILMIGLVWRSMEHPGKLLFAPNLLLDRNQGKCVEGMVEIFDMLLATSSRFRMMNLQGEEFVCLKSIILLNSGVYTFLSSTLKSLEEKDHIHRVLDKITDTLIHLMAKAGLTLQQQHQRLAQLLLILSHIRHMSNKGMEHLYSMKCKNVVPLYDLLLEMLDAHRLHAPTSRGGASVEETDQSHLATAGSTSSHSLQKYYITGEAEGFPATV
Chain of Thyrotropin receptor (Homo sapiens) (P16473 whole entry, looked up): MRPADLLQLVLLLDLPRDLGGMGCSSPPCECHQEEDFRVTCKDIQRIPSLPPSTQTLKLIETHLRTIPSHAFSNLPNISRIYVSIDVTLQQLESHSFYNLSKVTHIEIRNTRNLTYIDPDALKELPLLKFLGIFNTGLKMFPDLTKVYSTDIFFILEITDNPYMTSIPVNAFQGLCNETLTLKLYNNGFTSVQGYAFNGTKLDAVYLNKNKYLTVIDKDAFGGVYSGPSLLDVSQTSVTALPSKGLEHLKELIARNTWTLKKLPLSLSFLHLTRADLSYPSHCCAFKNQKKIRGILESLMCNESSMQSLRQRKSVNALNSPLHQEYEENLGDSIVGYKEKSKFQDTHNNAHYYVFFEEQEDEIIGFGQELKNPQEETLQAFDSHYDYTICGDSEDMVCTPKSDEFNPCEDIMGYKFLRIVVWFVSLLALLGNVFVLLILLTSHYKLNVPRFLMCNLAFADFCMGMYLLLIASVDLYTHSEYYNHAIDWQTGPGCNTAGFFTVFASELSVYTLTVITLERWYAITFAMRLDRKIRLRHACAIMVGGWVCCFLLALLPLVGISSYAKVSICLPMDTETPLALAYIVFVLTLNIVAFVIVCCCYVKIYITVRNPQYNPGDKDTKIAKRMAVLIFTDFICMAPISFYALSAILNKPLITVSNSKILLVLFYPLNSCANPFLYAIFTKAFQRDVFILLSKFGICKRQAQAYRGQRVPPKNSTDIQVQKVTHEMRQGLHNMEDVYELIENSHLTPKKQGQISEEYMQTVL
Chain of Androgen receptor (Homo sapiens) (P10275 whole entry, looked up): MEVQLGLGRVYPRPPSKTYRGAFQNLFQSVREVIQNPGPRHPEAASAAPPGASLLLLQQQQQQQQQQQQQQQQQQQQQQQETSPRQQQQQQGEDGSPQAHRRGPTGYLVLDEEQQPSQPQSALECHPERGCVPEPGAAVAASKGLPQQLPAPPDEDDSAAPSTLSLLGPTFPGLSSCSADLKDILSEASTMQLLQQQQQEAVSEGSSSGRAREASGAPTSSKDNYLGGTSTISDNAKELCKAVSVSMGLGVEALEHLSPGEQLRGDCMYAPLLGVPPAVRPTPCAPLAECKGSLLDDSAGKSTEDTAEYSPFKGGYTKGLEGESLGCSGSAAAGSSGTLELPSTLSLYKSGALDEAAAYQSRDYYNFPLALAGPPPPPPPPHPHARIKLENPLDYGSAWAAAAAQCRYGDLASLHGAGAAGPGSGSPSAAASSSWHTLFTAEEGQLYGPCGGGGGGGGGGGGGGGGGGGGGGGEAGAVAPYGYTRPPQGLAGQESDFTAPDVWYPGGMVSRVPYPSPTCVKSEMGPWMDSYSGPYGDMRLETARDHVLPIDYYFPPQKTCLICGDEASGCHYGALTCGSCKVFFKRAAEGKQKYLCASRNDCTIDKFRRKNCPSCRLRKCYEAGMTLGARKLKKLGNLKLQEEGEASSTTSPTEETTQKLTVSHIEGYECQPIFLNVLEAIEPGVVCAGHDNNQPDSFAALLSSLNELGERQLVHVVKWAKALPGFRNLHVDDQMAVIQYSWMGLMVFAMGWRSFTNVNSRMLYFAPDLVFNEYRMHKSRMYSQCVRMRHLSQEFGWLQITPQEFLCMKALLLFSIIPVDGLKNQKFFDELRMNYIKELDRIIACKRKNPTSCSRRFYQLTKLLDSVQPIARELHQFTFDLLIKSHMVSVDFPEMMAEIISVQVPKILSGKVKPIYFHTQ

As to `Clc1ccc(C(OCCN2CCCCC2)c2ccccc2)cc1` (centres undefined), the Potency result in [1], in test [2], in test [4], in test [5], in [7] and in test [8] was “inactive” throughout. For the same molecule, the Potency result in [9], in [10], in test [11], in test [12], in test [13] and in test [14] was “inactive” in each case. Further, the Potency in test [3] is 18.8 µM (active). For the same molecule, the call in test [6] was inactive.
As to `Cl/C=C\C[N+]12CN3CN(CN(C3)C1)C2`, the Potency entry in test [15], in test [1], in test [2], in [3], in test [16] and in test [4] was “inactive” each time. Also, the Potency entry in [5], in [7], in test [8], in test [9], in test [17] and in test [10] was “inactive” each time. The Potency result in test [11], in test [12], in test [13] and in [14] was “inactive” in each case. Also, the result in [6] and in [18] was inactive.
For the molecule `CC(C)(C)C(O)C(Oc1ccc(Cl)cc1)n1cncn1` (centres undefined), the Potency entry in test [19], in test [4], in test [7], in [8], in test [12] and in test [13] was “inactive” each time. In addition, the Potency entry in test [14] was “inactive”. Further, the call in test [6] and in test [18] was inactive. Further, the Potency in test [10] is 54.5 µM (active).
For the molecule `C=CCOC(C)=O`, the Potency result in test [15], in test [1], in [19], in test [3], in [16] and in [4] was “inactive” throughout. Further, the Potency entry in test [5], in test [7], in [8], in test [9], in [10] and in test [11] was “inactive” throughout. The Potency result in test [12], in test [13] and in test [14] was “inactive” in each case. Further, the call in test [6] and in [18] was inactive. Besides, in test [17], the Potency is 1.91 µM (active).
As for `CCCCNP(N)(N)=S`, the Potency entry in test [15], in [2], in test [19], in test [3], in [4] and in [5] was “inactive” throughout. In addition, the Potency result in test [7], in test [8], in [9], in test [17], in test [10] and in test [11] was “inactive” throughout. The Potency entry in [12], in test [13] and in [14] was “inactive” each time. For the same molecule, the call in [6] and in [18] was inactive.
For `O=C1C(Cl)C(CCl)CN1c1cccc(C(F)(F)F)c1` (centres undefined), the Potency result in test [1], in test [2], in test [16], in test [4], in [7] and in test [8] was “inactive” each time. Moreover, the Potency entry in [9], in test [11], in test [12], in test [13] and in [14] was “inactive” throughout. Moreover, the molecule was called inactive in test [6] and in test [18]. Also, the results for the Potency in [17] and in [10] were 30.6 µM (active) and 0.864 µM (active), respectively.
In the case of `CCOC(=O)[C@]1(c2ccccc2)Oc2ccccc2[C@@H]1N`, the Potency result in test [1], in test [4], in test [7], in [9], in test [10] and in [12] was “inactive” in each case. The Potency entry in test [13] and in test [14] was “inactive” in each case. In addition, the result in test [6] and in test [18] was inactive.
On to `O=C(C(Cl)(Cl)Cl)C(Cl)(Cl)Cl`, for which the Potency entry in test [15], in test [19], in test [3], in [16], in test [4] and in [5] was “inactive” each time. Also, the Potency result in test [8], in [9], in test [17], in [10], in test [11] and in test [12] was “inactive” each time. In addition, the Potency entry in test [13] and in [14] was “inactive” in each case. The result in test [18] was inactive.
As to `CO[C@@H]1[C@H](OC(=O)NC(=O)CCl)CC[C@]2(CO2)[C@H]1[C@@]1(C)O[C@@H]1CC=C(C)C`, the figures for the activity change, negative = inhibition in [15], in test [7] and in test [17] were -6.49% [at 19 µM], 0.358% [at 19 µM] and 6.82% [at 18.9 µM], respectively. Moreover, the activation in test [1] was -2.62% [at 19 µM]; in test [16] it was -3.01% [at 19 µM]; in [5], -0.438% [at 19 µM]; in test [18] it was 3.24% [at 15.8 µM]. The activity, negative = inhibition is -21.4% [at 19 µM] in test [2] and 4.68% [at 10.5 µM] in test [14]. For the same molecule, the activity change, negative = cytotoxicity in [19] is -2.66% [at 19 µM]; in test [4], -10.8% [at 19 µM]; in [8], -1.81% [at 19 µM]; in test [10], -12.2% [at 18.9 µM]; in [11], -29% [at 19 µM]; in test [13], 8.28% [at 15.8 µM]. For the same molecule, the cAMP activity change in test [6] is 2.97% [at 18.9 µM]. In addition, the viability change, negative = cytotoxic in test [12] is 3.4% [at 15.8 µM].

The values are drawn from PubChem BioAssay (Tox21).
